# Assay results published in PubChem BioAssay AID1985 (Southern Research Specialized Biocontainment Screening …, 2009).
# In all, about 2,300 compounds went through this assay and about 1,000 (43%) were called active. The set was probably picked from earlier hits. The list shows a part of the results. Potency and affinity values are given separately. A number with no mark means an inactive call. The rule behind the calls is not given here.
# Experiment: modified counter assay using GFP fluorescence, PhoP regulon inhibitor project, dose response (AID 1985)
# Conditions: S. Typhi, 4 h; series mostly up to 150 µM; inhibition: at the top concentration
row,Compound,inhibition
1,CCC(C)n1c(SCC(=O)NCc2ccco2)nnc1-c1cccc(S(=O)(=O)N2CCOCC2)c1 (stereo not given),15.2%
2,COC(=O)c1ccccc1NC(=O)CSc1ncn[nH]1,-15.8%
3,COc1cccc(C(=O)Nc2cccc(SC)c2)c1,8.22%
4,CSc1cccc(NC(=O)/C=C/c2ccco2)c1,23.1%
5,Cc1ccc(-c2c[n+](Cc3ccc(Cl)c(Cl)c3)c3n2CCC3)cc1,-16.3%
6,CC1CCCC(NC(=O)COC(=O)Cc2c[nH]c3ccccc23)C1C (stereo not given),-10.8%
7,CCC(=O)Nc1nc(C)c(C(=O)N2CCCCC2)s1,8.55%
8,CC(/C=C\c1cccnc1)=C/C(=O)O,1.58%
9,O=C(N/N=C/c1cccnc1)c1ccc(F)cc1,2.11%
10,Cc1ccc(C(C)C)c(OCCNC(=O)c2ccccc2O)c1,29.6%
11,O=C(Nc1ncccc1O)c1c(O)c2ccccc2[nH]c1=O,17.4%
12,CCC(Sc1nccn1C)C(=O)Nc1nnc(C)s1 (stereo not given),-7.61%
13,Cc1ccc(-c2noc(CN3CCCCC3)n2)cc1,-29.6%
14,OCCN1CCN(Cc2cc(Cl)c3cccnc3c2O)CC1,39.2%
15,Cc1nc(N2CCOCC2)c2c(C)c(C(=O)Nc3ccccc3C(F)(F)F)sc2n1,21.2%
16,O=c1c2ccccc2nc(COc2ccccc2)n1/N=C/c1ccc(O)cc1O,15.7%
17,CCn1c(SCC(=O)Nc2oc(-c3ccccc3)c(-c3ccccc3)c2C#N)nnc1-c1ccco1,30%
18,CCCC(CCC)C(=O)NCCN1CCOCC1,-18.2%
19,COc1cccc(-c2ccc(SCc3ccccn3)nn2)c1,-17.4%
20,Fc1ccc(/C=N/Nc2nc3ccccc3[nH]2)cc1F,21.8%
21,CC1CCN(CCOCCOc2ccc(Br)cc2Cl)CC1,21.5%
22,COC(=O)c1cc2sccc2n1Cc1nc(-c2ccc(OC)cc2)oc1C,-9.46%
23,Oc1c(CN2CCN(c3ccccn3)CC2)cc(Cl)c2cccnc12,6.65%

row,Compound,inhibition
1,Cc1cc2cc(CNC(=O)C(C)Oc3ccccc3)ccc2n1C (stereo not given),-17.3%
2,CNCCCC1c2ccccc2C=Cc2ccccc21,37.2%
3,COc1cc(OC)c(C2CC(=O)N3CN(c4ccccc4)CSC3=C2C#N)cc1OC (stereo not given),0.55%
4,COc1ccccc1-c1nc(C(F)(F)F)c(OC)o1,-6.77%
5,Cc1nc(C)c(-c2ccc(SCc3ccccc3F)nn2)s1,-17.5%
6,NC(=O)c1cc(S(=O)(=O)Nc2cccc(F)c2)co1,23.2%
7,O=C(NC1=NCCS1)c1cccc2ccccc12,-30.7%
8,COc1ccc(C(=O)N/N=C/c2cccnc2)cc1,32.4%
9,CCn1ncc(/C=N\NC(=O)c2csc3ccccc23)c1C,-13.8%
10,Cc1c(/C=N/NC(=O)c2sc3ccccc3c2Cl)cnn1C,12.1%
11,O=C(NC1CC1)C1CCN(C2CCN(C(=O)Cc3ccc(F)cc3)CC2)CC1,-0.34%
12,CN1C(=O)N2CN(C3CCCCC3)CN3C(=O)N(C)C1C23 (stereo not given),26.2%
13,CCn1nccc1C(=O)Nc1cc(Cl)cc(Cl)c1,14.2%
14,CCOC(=O)N1CCN(CCC(=O)c2ccc(Br)cc2)CC1,36.8%
15,O=C(C[n+]1cn(C(F)F)c2ccccc21)c1ccc(Br)cc1,-42.7%
16,CCOC(=O)N1CCN(CC(=O)Nc2ccc(F)cc2F)CC1,-11%
17,O=C(CCN1CCC(c2ccccc2)C1)c1ccc2c(c1)OCCO2 (stereo not given),-0.06%
18,O=C(CCN1CCN(c2ccccc2)CC1)c1ccc(Cl)cc1,27%
19,O=C(c1cccs1)N1CCC(N2CCN(c3ccccc3)CC2)CC1,0.94%
20,COc1ccc(C(=O)N2CCN(C(=O)Cc3ccccc3)CC2)cc1OC,-8.35%
21,O=c1[nH]n(-c2ccccc2)c(=O)c2ccccc12,25.6%
22,CCOc1ccc(S(=O)(=O)N2CCC(C(=O)NCCN3CCOCC3)CC2)cc1C,10.5%
23,O=c1c2ccccc2ncn1Cc1ccc(Cl)cc1,-17.5%

row,Compound,inhibition
1,CC(=O)C1=C(O)C(=O)N(CCN2CCOCC2)C1c1ccccc1 (stereo not given),6.14%
2,CCc1ccc(C(=O)CC2(O)C(=O)N(CN3CCOCC3)c3ccccc32)cc1 (stereo not given),19.9%
3,O=C(COC(=O)/C=C/c1cccc(C(F)(F)F)c1)NCc1ccccc1,-28.6%
4,CCC[C@H](CN[C@@H](CNC)[C@H](C)CC)NCCc1cc(C(F)(F)F)cc(C(F)(F)F)c1,-3.97%
5,COc1cc2c3cc1Oc1cc(ccc1O)C[C@@H]1c4c(cc(OC)c(O)c4Oc4ccc(cc4)C[C@H]3N(C)CC2)CCN1C,3.53%
6,Cc1ccc(C(C[N+](=O)[O-])n2nc(C)cc2C)cc1 (stereo not given),35% [at 75 µM]
7,CCN1C(=O)NC(c2ccccc2)C1=O (stereo not given),18%
8,CCN(CC)CCCCCCCCOC(=O)c1cc(OC)c(OC)c(OC)c1,-1.68%
9,COc1cc(C(c2nnnn2C2CCCC2)N2CCN(C)CC2)cc(OC)c1OC (stereo not given),2.81%
10,O=S1(=O)CC=C(CSc2nc3ccccc3[nH]2)C1,-9.82%
11,Cc1ccnc(NS(=O)(=O)c2ccc(N=CC3=C(O)CC(C)(C)CC3=O)cc2)n1,33.4%
12,Cc1ccc(-n2[nH]c(C)c(C=NCc3ccncc3)c2=O)cc1,-15.4%
13,CCC(Oc1ccccc1)C(=O)Nc1nnc(S(=O)(=O)N2CCCCC2)s1 (stereo not given),-6.86%
14,CCOc1ccc(C2CC(=O)NC(SCC(=O)OC)=C2C#N)cc1 (stereo not given),9.67%
15,COc1ccc(-c2cc(C(=O)Nc3ccc(S(=O)(=O)Nc4onc(C)c4C)cc3)c3ccccc3n2)cc1OC,9.88%
16,CCC(CC)C(=O)NCCc1cc2ccc(C)cc2[nH]c1=O,-11.5%
17,O=Cc1ccc(N2CCCCCC2)cc1,-1.36%
18,CCOC(=O)C1=C(C)NC(SCC(N)=O)=C(C#N)C1c1ccncc1 (stereo not given),-2.55%
19,COc1ccccc1C(=O)N1CC2(C)CC1CC(C)(C)C2 (stereo not given),-17.9%
20,COc1ccc(Cl)cc1-c1n[nH]c(=S)o1,22.8%
21,COc1ccc(-c2nnn(-c3ccc(Cl)cc3Cl)c2N)cc1,18.2%
22,Clc1ccc(/C=C/c2ncc[nH]2)c(Cl)c1,-14.2%
23,Clc1ccc2nc(N3CCCCC3)[nH]c2c1,36.1%

row,Compound,inhibition
1,CN(C)C(CNc1ccc([N+](=O)[O-])cc1C#N)c1ccccc1 (stereo not given),0.73%
2,COc1ccc(C(=O)C2CCN(CC(=O)Nc3cc(C)cc(C)c3)CC2)cc1,5.89%
3,CCN1CCN(Cc2ccc(NC(=O)c3ccc(C)c(NC(=O)C(=O)c4c[nH]c5ccccc45)c3)cc2C(F)(F)F)CC1,22.5%
4,O=C(CSC1=NCCS1)Nc1nc2c(s1)CCCC2,-5.66%
5,Cc1ccc(CNC(=O)CCC(=O)Nc2nnc(C)s2)cc1,6.87%
6,COc1ccc(CC(=O)Nc2ncc([N+](=O)[O-])s2)cc1OC,37.9%
7,O=C(c1cc2c(s1)-c1ccccc1S(=O)(=O)C2)N1CCN(Cc2ccccc2)CC1,4.65%
8,COc1cccc(OC)c1C(=O)Nc1ccc(N2CCN(S(C)(=O)=O)CC2)cc1,8.9%
9,COCc1ccc(C(=O)Nc2ccc(C(=O)O)cc2)o1,28.9%
10,COC(=O)C1=C(C)N(C2CCCC2)C(=O)C1(NC(C)=O)C(F)(F)F (stereo not given),-18.9%
11,NC(=O)c1cc(C(=O)c2cccc(Cl)c2Cl)c[nH]1,24.7%
12,Cc1cnc(C(=O)Nc2nnc(C)s2)cn1,14.5%
13,O=C1C=C(Nc2ccccc2O)c2ccccc2C1=O,31.8%
14,CCCCOc1ccc(CN2CCC(O)CC2)cc1,17.8%
15,CCCCCCOc1ccc(N2C(=O)CC(SC(=NCC)NCC)C2=O)cc1 (stereo not given),2.18%
16,O=C1NC(=S)S/C1=C1\Sc2ccccc2N1CCCS(=O)(=O)O,2.35%
17,CN(C)CCCN1c2ccccc2Sc2ccc(C(F)(F)F)cc21,30.6%
18,Cc1ccc(C)c(NC(=O)c2ccccc2O)c1,-7.11%
19,Cc1nc(-c2ccc(C(=O)N3CCOCC3)cc2)cs1,10.6%
20,Cn1ncc(N=Cc2ccccc2O)c1C(=O)N1CCOCC1,-12.2%
21,O=C(NC1CCCCC1)c1ccc(S(=O)(=O)NCc2cccnc2)cc1,-17.7%
22,Cc1ccc(C)c(OCc2ccc(C(=O)NN)o2)c1,27.3%
23,O=C(Cc1ccc(F)cc1)NC1CCCC1,12.7%

row,Compound,inhibition
1,C[C@]1(OC(=O)/C=C/c2ccccc2)C[C@@H](O)[C@]2(O)C=CO[C@@H](O[C@@H]3O[C@H](CO)[C@@H](O)[C@H](O)[C@H]3O)[C@@H]21,5.08%
2,C1=Nc2ccccc2CN1c1ccccc1,7.62%
3,COc1ccc(C(C(=O)Nc2ccc(C(C)C)cc2)N(Cc2ccco2)C(=O)CC2NC(=O)NC2=O)cc1 (stereo not given),-6.35%
4,Cc1ncc([N+](=O)[O-])n1CC(=O)NC1CCCC1,1.84%
5,CC(=O)NS(=O)(=O)c1ccc(Nc2ccc([N+](=O)[O-])c3nonc23)cc1,34.2%
6,O=C1CC(=O)CC(c2ccco2)C1,28.2%
7,CC1=C([N+](=O)[O-])C(c2ccccc2)C2=C(N1)c1ccccc1C2=O (stereo not given),24.3%
8,COc1ccccc1C(=O)Nc1nnc(-c2ccc(F)cc2)o1,26.4%
9,N#CC1=C2N=C(N)c3ccccc3N2C2=C(C(=O)CCC2)C1c1cccc(Cl)c1 (stereo not given),5.41%
10,O=C1c2ccccc2NC(c2cccc([N+](=O)[O-])c2)N1CCc1ccccc1 (stereo not given),9.59%
11,CCS(=O)(=O)N1CCN(C(=O)c2ccco2)CC1,-24.8%
12,COc1cc(S(=O)(=O)N2CCN(C(=O)c3ccco3)CC2)c(OC)cc1C,-10.2%
13,COc1ccccc1NC(=O)Cn1nc(-c2ccncc2)nc1SCC(=O)NC1CCCC1,-1.02%
14,O=C(CCNS(=O)(=O)c1cccc2nonc12)N1CCN(c2cccc(Cl)c2)CC1,7.36%
15,C=CCN(c1ccccc1)S(=O)(=O)c1cccc2cccnc12,-2.13%
16,CC1CC(C)CN(S(=O)(=O)c2cccc3cccnc23)C1 (stereo not given),-4.37%
17,CCN(CC)C(=O)C(=O)c1cn(CC(=O)N2CCc3ccccc3C2)c2ccccc12,21.2%
18,CC(=O)Oc1ccc(C(=O)Nc2ccc3c(c2)C(=O)N(CCC(=O)O)C3=O)cc1,13.5%
19,Brc1ccc2c(c1)CN1CCCC1=N2,37.3%
20,Cc1n[nH]c(=O)nc1NCCc1ccccc1,-1%
21,c1ccc(CNc2nc(-c3ccccn3)nc3ccccc23)cc1,0.55%
22,CCOC(=O)COc1cccc2c(=O)n(CC(=O)N3CCCCC3)ccc12,-13.4%
23,CC(=O)CC1OC(=O)C(Br)=C1NCc1ccccc1 (stereo not given),3.89%
